The full list was thinned out, with the strongest signals kept by preference.
What was measured:
Test in all cases: glycan array binding signal (z-score within array); higher = stronger binding
Details in all cases: glycan notation: IUPAC condensed, linker removed
[1] = target: Gal(b1-4)GlcNAc(b1-3)Gal(b1-4)GlcNAc(b1-3)Gal(b1-4)GlcNAc(b1-3)Gal(b1-4)GlcNAc(b1-2)[Gal(b1-4)GlcNAc(b1-3)Gal(b1-4)GlcNAc(b1-3)Gal(b1-4)GlcNAc(b1-3)Gal(b1-4)GlcNAc(b1-6)]Man(a1-6)[Gal(b1-4)GlcNAc(b1-3)Gal(b1-4)GlcNAc(b1-3)Gal(b1-4)GlcNAc(b1-3)Gal(b1-4)GlcNAc(b1-2)Man(a1-3)]Man(b1-4)GlcNAc(b1-4)[Fuc(a1-6)]GlcNAc
Summary of the method: (§1)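 Glycan array data were curated from 3228 arrays in the Consortium for Functional Glycomics database and kept only where the protein sequence was available. Glycan names were converted to IUPAC-condensed notation, and columns mapping to the same glycan were averaged. The binding signal is a within-array Z-score, averaged across arrays of the same protein sequence at different concentrations or buffers and across linkers. Negative Z-scores can be read as non-binding.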

[2] = target: Gal(b1-4)GlcNAc(b1-3)Gal(b1-4)GlcNAc(b1-3)Gal(b1-4)GlcNAc(b1-3)Gal(b1-4)GlcNAc(b1-3)Gal(b1-4)GlcNAc(b1-2)Man(a1-3)[Gal(b1-4)GlcNAc(b1-3)Gal(b1-4)GlcNAc(b1-3)Gal(b1-4)GlcNAc(b1-3)Gal(b1-4)GlcNAc(b1-3)Gal(b1-4)GlcNAc(b1-2)Man(a1-6)]Man(b1-4)GlcNAc(b1-4)[Fuc(a1-6)]GlcNAc
Summary of the method: as §1

[3] = target: Gal(b1-4)GlcNAc(b1-3)Gal(b1-4)GlcNAc(b1-3)Gal(b1-4)GlcNAc(b1-3)Gal(b1-4)GlcNAc(b1-3)Gal(b1-4)GlcNAc(b1-2)[Gal(b1-4)GlcNAc(b1-3)Gal(b1-4)GlcNAc(b1-3)Gal(b1-4)GlcNAc(b1-3)Gal(b1-4)GlcNAc(b1-3)Gal(b1-4)GlcNAc(b1-6)]Man(a1-6)[Gal(b1-4)GlcNAc(b1-3)Gal(b1-4)GlcNAc(b1-3)Gal(b1-4)GlcNAc(b1-3)Gal(b1-4)GlcNAc(b1-3)Gal(b1-4)GlcNAc(b1-2)Man(a1-3)]Man(b1-4)GlcNAc(b1-4)[Fuc(a1-6)]GlcNAc
Summary of the method: as §1

[4] = target: Gal(b1-4)GlcNAc(b1-3)Gal(b1-4)GlcNAc(b1-3)Gal(b1-4)GlcNAc(b1-3)Gal(b1-4)GlcNAc(b1-3)Gal(b1-4)GlcNAc(b1-3)Gal(b1-4)GlcNAc(b1-2)Man(a1-3)[Gal(b1-4)GlcNAc(b1-3)Gal(b1-4)GlcNAc(b1-3)Gal(b1-4)GlcNAc(b1-3)Gal(b1-4)GlcNAc(b1-3)Gal(b1-4)GlcNAc(b1-3)Gal(b1-4)GlcNAc(b1-2)Man(a1-6)]Man(b1-4)GlcNAc(b1-4)GlcNAc
Summary of the method: as §1

[5] = target: Gal(b1-4)GlcNAc(b1-3)GalNAc
Summary of the method: as §1

Gal6S(b1-3)GlcNAc = target: Gal6S(b1-3)GlcNAc
Summary of the method: as §1

[6] = target: GalNAc(a1-3)GalNAc(b1-3)Gal(a1-4)Gal(b1-4)Glc
Summary of the method: as §1

Glc(b1-6)Glc = target: Glc(b1-6)Glc
Summary of the method: as §1

GlcNAc(b1-3)Fuc = target: GlcNAc(b1-3)Fuc
Summary of the method: as §1

[7] = target: GlcNAc(b1-3)Gal(b1-4)GlcNAc(b1-2)Man(a1-3)[GlcNAc(b1-3)Gal(b1-4)GlcNAc(b1-2)Man(a1-6)]Man(b1-4)GlcNAc(b1-4)[Fuc(a1-6)]GlcNAc
Summary of the method: as §1

[8] = target: GlcNAc(b1-3)Gal(b1-4)GlcNAc(b1-3)Gal(b1-4)GlcNAc(b1-2)Man(a1-3)[GlcNAc(b1-3)Gal(b1-4)GlcNAc(b1-3)Gal(b1-4)GlcNAc(b1-2)Man(a1-6)]Man(b1-4)GlcNAc(b1-4)[Fuc(a1-6)]GlcNAc
Summary of the method: as §1

[9] = target: GlcNAc(b1-3)Gal(b1-4)GlcNAc(b1-3)Gal(b1-4)GlcNAc(b1-2)[GlcNAc(b1-3)Gal(b1-4)GlcNAc(b1-3)Gal(b1-4)GlcNAc(b1-6)]Man(a1-6)[GlcNAc(b1-3)Gal(b1-4)GlcNAc(b1-3)Gal(b1-4)GlcNAc(b1-2)Man(a1-3)]Man(b1-4)GlcNAc(b1-4)[Fuc(a1-6)]GlcNAc
Summary of the method: as §1

[10] = target: GlcNAc(b1-3)Gal(b1-4)GlcNAc(b1-3)Gal(b1-4)GlcNAc(b1-3)Gal(b1-4)GlcNAc(b1-3)Gal(b1-4)GlcNAc(b1-2)Man(a1-3)[GlcNAc(b1-3)Gal(b1-4)GlcNAc(b1-3)Gal(b1-4)GlcNAc(b1-3)Gal(b1-4)GlcNAc(b1-3)Gal(b1-4)GlcNAc(b1-2)Man(a1-6)]Man(b1-4)GlcNAc(b1-4)[Fuc(a1-6)]GlcNAc
Summary of the method: as §1

GlcNAc(b1-3)Man = target: GlcNAc(b1-3)Man
Summary of the method: as §1

[11] = target: Neu5Ac(a2-3)Gal(b1-3)GalNAc(b1-3)Gal(a1-4)Gal(b1-4)Glc
Summary of the method: as §1

Neu5Ac(a2-3)Gal(b1-4)Glc = target: Neu5Ac(a2-3)Gal(b1-4)Glc
Summary of the method: as §1

[12] = target: Neu5Ac(a2-3)Gal(b1-4)GlcNAc(b1-2)Man
Summary of the method: as §1

[13] = target: Neu5Ac(a2-3)Gal(b1-4)GlcNAc(b1-3)Gal(b1-4)GlcNAc(b1-3)Gal(b1-4)GlcNAc(b1-2)Man(a1-3)[Neu5Ac(a2-3)Gal(b1-4)GlcNAc(b1-3)Gal(b1-4)GlcNAc(b1-3)Gal(b1-4)GlcNAc(b1-2)Man(a1-6)]GalNAc
Summary of the method: as §1

Neu5Ac(a2-6)Gal = target: Neu5Ac(a2-6)Gal
Summary of the method: as §1

[14] = target: Neu5Ac(a2-6)Gal(b1-3)GlcNAc(b1-3)[Gal(b1-4)GlcNAc(b1-6)]Gal(b1-4)Glc
Summary of the method: as §1

[15] = target: Neu5Ac(a2-6)Gal(b1-4)GlcNAc(b1-2)Man(a1-3)[GlcNAc(b1-4)][Neu5Ac(a2-6)Gal(b1-4)GlcNAc(b1-2)Man(a1-6)]Man(b1-4)GlcNAc(b1-4)GlcNAc
Summary of the method: as §1

[16] = target: Neu5Ac(a2-6)Gal(b1-4)GlcNAc(b1-2)Man(a1-3)[Neu5Ac(a2-6)Gal(b1-4)GlcNAc(b1-2)Man(a1-6)]Man(b1-4)GlcNAc(b1-4)[Fuc(a1-6)]GlcNAc
Summary of the method: as §1

[17] = target: Neu5Ac(a2-6)Gal(b1-4)GlcNAc(b1-2)[Neu5Ac(a2-6)Gal(b1-4)GlcNAc(b1-4)]Man(a1-3)[GlcNAc(b1-4)][Neu5Ac(a2-6)Gal(b1-4)GlcNAc(b1-4)Man(a1-6)]Man(b1-4)GlcNAc(b1-4)GlcNAc
Summary of the method: as §1

[18] = target: Neu5Ac(a2-6)Gal(b1-4)GlcNAc(b1-3)Gal(b1-4)GlcNAc(b1-3)GalNAc
Summary of the method: as §1

Neu5Ac(a2-8)Neu5Ac = target: Neu5Ac(a2-8)Neu5Ac
Summary of the method: as §1

[19] = target: Neu5Ac(a2-8)Neu5Ac(a2-3)Gal(b1-3)GalNAc(b1-4)[Neu5Ac(a2-8)Neu5Ac(a2-3)]Gal(b1-4)Glc
Summary of the method: as §1

[20] = target: Neu5Gc(a2-8)Neu5Gc(a2-3)Gal(b1-4)GlcNAc(b1-3)Gal(b1-4)GlcNAc
Summary of the method: as §1

B1: B725 (Bifidobacterium sp) (protein)
chain: MNNTTRAVIATAAIGALLIPLAGCGNTTTSSGKTELTVWSWDASIDRAAKSFMKANPDITVKVSNVGSTEETYTALNNAAQAGSGLPDVTLIEYLAIPQFVHSDTLMDLSKVYNTAKLKDTFTPGTWNSVNINGGLYAMPADSGPMAYFYDKDVFDKAGISEPPTTWDEFYEDAKKIRATGSYITSDSGDAGLFNAMMWAMGGHAYKLNDDKLTINIAKDKGAQRFMDLWQKMRDEDLIDVHTKTWTDDWMKSLGDGSIASLISGAWMANNLLQGVPQATGKFRVALLPTIDGTPINGEYGGSGLAITKKIPDGKLDAAKKFVEYVTTNDEGIDARVSNGSFPATTKTLNQKDFLAKTTLRNTDGSDNEFFGGQKYNEIFSQAAKDVTGKWEFLPFEPYARSVYNDNMGSFFAGKTSFRTAADNWQKALKDYAKDQGFTVQ
B1 was tested, and the “glycan array binding signal (z-score)” value [1] was 6.73, the “glycan array binding signal (z-score)” value [2] was 4 and the “glycan array binding signal (z-score)” value [3] was 5.49. The “glycan array binding signal (z-score)” value [4] was 8.21, the “glycan array binding signal (z-score)” value [5] was 0.358 and the “glycan array binding signal (z-score)” value (Gal6S(b1-3)GlcNAc) was -0.217. For the same binder, the “glycan array binding signal (z-score)” value [6] was -0.209, the “glycan array binding signal (z-score)” value (Glc(b1-6)Glc) was -0.219 and the “glycan array binding signal (z-score)” value (GlcNAc(b1-3)Fuc) was -0.207. The “glycan array binding signal (z-score)” value [7] was -0.131, the “glycan array binding signal (z-score)” value [8] was -0.216 and the “glycan array binding signal (z-score)” value [9] was -0.203. For the same binder, the “glycan array binding signal (z-score)” value [10] was 0.138, the “glycan array binding signal (z-score)” value (GlcNAc(b1-3)Man) was -0.204 and the “glycan array binding signal (z-score)” value [11] was -0.221. For the same binder, the “glycan array binding signal (z-score)” value (Neu5Ac(a2-3)Gal(b1-4)Glc) was -0.228, the “glycan array binding signal (z-score)” value [12] was -0.207 and the “glycan array binding signal (z-score)” value [13] was -0.042. For the same binder, the “glycan array binding signal (z-score)” value (Neu5Ac(a2-6)Gal) was -0.222, the “glycan array binding signal (z-score)” value [14] was -0.205 and the “glycan array binding signal (z-score)” value [15] was -0.227. The “glycan array binding signal (z-score)” value [16] was -0.217, the “glycan array binding signal (z-score)” value [17] was -0.212 and the “glycan array binding signal (z-score)” value [18] was -0.214. The “glycan array binding signal (z-score)” value (Neu5Ac(a2-8)Neu5Ac) was -0.215, the “glycan array binding signal (z-score)” value [19] was -0.2 and the “glycan array binding signal (z-score)” value [20] was -0.198.
